# From PubChem BioAssay
# CYP2C9 act – increases human cytochrome P450 2C9 activity | P11712 | recombinant CYP2C9, luciferin-H conversion, luminescence; stronger effect = higher value; factor 1 = untreated enzyme, 0 = blocked | activation factor at 5 µM | 96,000 compounds, 1.4% hits;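 active means activation factor of 2 or more for CYP2C9 at a 5 µM dose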;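 further: 0 = sulfaphenazole-blocked wells and 1 = vehicle-only wells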
# Target sequence (P11712 whole entry, looked up): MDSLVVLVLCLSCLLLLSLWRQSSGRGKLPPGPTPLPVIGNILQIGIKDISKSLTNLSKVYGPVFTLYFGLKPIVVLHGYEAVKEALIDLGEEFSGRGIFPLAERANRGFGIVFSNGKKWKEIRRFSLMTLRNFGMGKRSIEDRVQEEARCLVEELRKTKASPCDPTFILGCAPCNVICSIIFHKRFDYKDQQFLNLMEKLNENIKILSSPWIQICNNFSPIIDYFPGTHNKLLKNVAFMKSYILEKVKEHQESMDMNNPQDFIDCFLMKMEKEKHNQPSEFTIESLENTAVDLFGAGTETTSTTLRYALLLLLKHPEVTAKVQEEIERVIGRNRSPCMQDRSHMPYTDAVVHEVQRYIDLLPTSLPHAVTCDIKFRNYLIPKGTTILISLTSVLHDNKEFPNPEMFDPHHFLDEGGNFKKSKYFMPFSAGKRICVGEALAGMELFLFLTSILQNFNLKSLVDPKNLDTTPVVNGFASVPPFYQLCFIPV
# CYP2C19 inh – human CYP2C19 inhibition; inhibition, % at 5 µM; AID 778; CYP2C19 Supersomes, luciferin-H EGE luminescence, 30 min; 96,000 compounds, 21% hits; P33261;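 active means CYP2C19 inhibition above a set limit at 5 µM in the primary screen, cut at about 50% in these data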;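 further: plate controls were negative control wells for no effect and 2.5 mM tranylcypromine positive control for full effect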
# Cav32 inh – human Cav3.2 channel inhibition, primary screen; B-score at 10 µM; O95180; Cav3.2-expressing cells, Fluo-4 calcium fluorescence FDSS; stronger effect = lower value; 100,000 compounds, 4% hits;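 active means single-dose well whose peak fluorescence ratio is a statistical outlier from its plate by either plate-standardised score or position-corrected B-score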
# CYP2C9 inhib – inhibitors of human CYP2C9; P11712; CYP2C9 Supersomes, luciferin-H conversion, luminescence; inhibition, % at 5 µM; 96,000 compounds, 20% hits; AID 777;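 active means blocking of liver enzyme CYP2C9 beyond about 50% at 5 µM, limit read from the data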
# CYP2C19 activ – cytochrome P450 2C19 (human) activation | P33261 | recombinant CYP2C19, luciferin-H EGE luminescence; stronger effect = higher value; 0 = fully inhibited enzyme, 1 = untreated enzyme | activation factor at 5 µM | 96,000 tested, under 10 active;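 active means activation factor of at least 2 at 5 µM in the primary screen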;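 further: 0 = wells with 2.5 mM tranylcypromine and 1 = vehicle-only wells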
# * = called active by the depositor; . = no result shown. Most compounds without a hit are left out; they make up all but 27% or so of the library.
SMILES,CYP2C9 act,CYP2C19 inh,Cav32 inh,CYP2C9 inhib,CYP2C19 activ
Cc1ccc(CCNC(=O)C23CN(Cc4ccccc4)CC2C(c2cccc([N+](=O)[O-])c2)=NO3)cc1 (configuration not stated),0.3,77*,.,75*,0.2
c1ccc(-n2ncc3c(NCc4ccc5c(c4)OCO5)ncnc32)cc1,.,.,0.33,.,.
CC(C)CCNC(=O)C(c1cccs1)N(CC1CCCO1)C(=O)Cn1nnc2ccccc21 (configuration not stated),0.9,2,-0.98,13,1
O=C(Cn1c(-c2cscn2)nc2ccccc21)Nc1cc(F)ccc1F,0.5,64*,-0.095,46,0.4
CCN(CC)S(=O)(=O)c1cccc(-c2nnc(SCC(=O)c3ccc(Cl)s3)n2C)c1,0.1,71*,-1.7,89*,0.3
CCOc1ccc(Br)cc1C1C(C(=O)OC)=C(N)Oc2cc(N(C)C)ccc21 (configuration not stated),0.1,94*,-2.6,85*,0.1
COc1ccccc1C1CC(=O)Nc2cc3c(cc21)OCCO3 (configuration not stated),0.3,33,-0.62,74*,0.7
O=C1c2ccccc2C(=O)N1CCc1nc2ccccc2c(=O)n1CCCn1ccnc1,0.2,50,0.96,80*,0.5
Cc1cc(C)cc(NS(=O)(=O)c2ccc3[nH]cc(C(=O)NCc4ccco4)c(=O)c3c2)c1,0.4,12,-1.1,65*,0.9
Nc1nc(SCC(=O)Nc2ccccc2Sc2ccccc2)n[nH]1,0.5,99*,-0.051,51*,0
Cc1cccc(NCc2nc3ccccc3n2C)c1,0.9,46,0.38,9,0.5
Cc1ccc(NC(=O)COC(=O)c2ccc3c(c2)NC(=O)C2CCCN32)cc1C (configuration not stated),1.1,18,-0.062,-7,0.8
COc1cccc(-c2nc(CS(=O)(=O)CC(=O)N3CCc4ccccc4C3)c(C)o2)c1,0.5,1,-4.8*,45,1
CC1=C(C(=O)Nc2ccc(Cl)cc2)C(c2cccs2)n2nnnc2N1 (configuration not stated),0.9,4,-3.3,10,1
CCOC(=O)C1=C(C)OC(N)=C(C#N)C1C1CCCCC1 (configuration not stated),0.7,84*,0.2,31,0.2
Cc1cc(C)c(NC(=O)Cn2c(=O)n(Cc3ccco3)c(=O)c3ccccc32)c(C)c1,0.8,19,-0.26,16,0.8
COc1ccc2[nH]c(=O)c(CN(C(=O)c3ccccn3)C3CCCCC3)cc2c1,0.4,0,.,63*,1
CCOC(=O)c1c(NC(=O)CSc2nc3ccccc3o2)sc(C)c1C,0.5,31,-1.1,46,0.7
COc1ccc(OCc2nc(N)nc(Nc3ccc(C)cc3)n2)cc1,0.6,21,-0.98,38,0.8
Cc1ccc(C2=NN(C(=S)Nc3ccccc3)C(c3ccco3)C2)cc1 (configuration not stated),0.5,24,-3,52*,0.8
Cc1ccc(CN(CC(=O)NCCc2ccccc2)C(=O)CCCC(=O)Nc2cc(C)on2)cc1,0.4,60*,-0.65,62*,0.4
CNC(=O)CSc1nnc(COc2ccc(Cl)cc2)n1CCOC,0.8,8,-1.1,22,0.9
CCn1c(SCc2ccc(OC)cc2)nnc1-c1ccncc1,0.9,92*,1.1,12,0.1
Cc1cc(C(=O)COC(=O)C2=COCCO2)c(C)n1-c1ccc2c(c1)OCO2,0.1,92*,-0.96,85*,0.1
O=C(CSCc1ccc(Cl)cc1)Nc1cccc(C(=O)Nc2ccccc2C(=O)O)c1,0,34,-6.9*,98*,0.7
SMILES,CYP2C9 act,CYP2C19 inh,Cav32 inh,CYP2C9 inhib,CYP2C19 activ
O=C(CSCc1cnn(-c2ccccc2)c1-n1cccc1)NCC1CCCO1 (configuration not stated),0.2,80*,1.2,79*,0.2
Cc1ccc(S(=O)(=O)CC2CSc3nc4ccccc4n32)cc1 (configuration not stated),0.5,68*,-0.87,54*,0.3
O=C(Cn1cc(C(=O)c2cccs2)c2ccccc21)NC1CCCCC1,0.3,55*,-1.1,72*,0.5
CCN1CCN(C(c2ccccc2F)c2nnnn2Cc2ccc3c(c2)OCO3)CC1 (configuration not stated),0.9,30,1.3,11,0.7
N#Cc1nc(Cc2ccccc2)oc1N1CCC(Cc2ccccc2)CC1,0.5,26,-5.2*,48,0.7
CC(N=c1ccccn1C(=O)Nc1cccc(C(F)(F)F)c1)c1ccco1 (configuration not stated),0.7,32,.,26,0.7
Cc1ccc(NC(=O)CSc2nnnn2-c2ccc3c(c2)OCO3)cc1C,.,.,0.18,.,.
CCC1=NN=C(c2ccc(F)cc2)C(c2c[nH]c3ccccc23)N1O (configuration not stated),.,.,-1.6,.,.
Cc1c(C(=O)N2CC(C)OC(C)C2)sc2nc(-c3ccc(F)cc3)cn12 (configuration not stated),1.1,-12,.,-9,1.1
COc1ccccc1C1C(C(N)=O)=C(C)Nc2nc(-c3ccccc3Cl)nn21 (configuration not stated),1.1,26,0.011,-8,0.7
COc1ccc(OCC(=O)N2CCN(C(=O)c3cccc4ccccc34)CC2)cc1,1,2,0.66,3,1
CCc1cc(C(=O)Cc2cnn(-c3ccccc3)c2)c(O)cc1O,0.8,55*,-0.0022,22,0.4
C=CCOc1ccc(Cl)cc1C(=O)O,1.1,-13,0.055,-7,1.1
Fc1ccccc1CSc1nc2ncc(Br)cc2[nH]1,0.2,87*,-0.64,78*,0.1
O=C(CCN1C(=O)c2ccccc2S1(=O)=O)Nc1ccc2c(c1)OCCO2,0.4,48,0.12,59*,0.5
CC1CCN(CCC(=O)Nc2ccc3c(c2)CCC3)CC1,.,.,1,.,.
O=C(O)c1ccc(S(=O)(=O)NC2CCCCC2)cc1,1.2,-11,-1,-15,1.1
COc1ccc(CNC(=O)C(C)OC(=O)c2cccn2C)cc1 (configuration not stated),0.6,78*,-1.2,36,0.2
O=C(c1ccco1)N1CCN=C1SCc1c(F)cccc1Cl,1.3,18,-0.6,-34,0.8
Cc1ccc(CNC(=O)C2CCN(S(=O)(=O)c3cccs3)CC2)o1,.,.,0.19,.,.
CC1CCC/C(=N\NC(=S)NCc2ccccc2)C1 (configuration not stated),0.1,82*,-1.6,85*,0.2
O=C(NCc1ccc2c(c1)OCO2)c1cccc(Cl)c1,0.6,98*,1.5,35,0
C#Cc1ccc([C@H]2C=C(C(=O)NCc3nc4ccccc4[nH]3)O[C@@H](OCc3ccc(CO)cc3)C2)cc1,.,.,-1.6,.,.
CCCc1cc(C(=O)Nc2sc(C)c(C)c2C(=O)OCC)no1,1.8,-13,-0.5,-79,1.1
Cc1ccc2c(CC(=O)N3CCN(S(=O)(=O)c4ccc5c(c4)OCCO5)CC3)coc2c1,0.3,41,-5.6*,72*,0.6
COC(C/C=C\C(=O)COCc1ccccc1)OC,.,.,1.4,.,.
CCn1c(SCC(=O)NCCc2ccccc2)nnc1-c1cccs1,0.7,32,0.13,32,0.7
